Common to all, as to test: NCI-60 one-dose screen, 48 h (100 = growth as untreated, 0 = no growth, -100 = all killed)
In one assay the test system is SR leukemia. As to conditions: 10 µM unless noted.
The test system of a further assay is RPMI-8226 leukemia. As to conditions: 10 µM unless noted.
The subject of another assay is OVCAR-8 ovarian. Conditions: 10 µM unless noted.
The next assay has as its system OVCAR-5 ovarian. As to conditions: 10 µM unless noted.
A further assay deals with OVCAR-4 ovarian. Conditions: 10 µM unless noted.
In another assay the test system is SK-OV-3 ovarian. Conditions: 10 µM unless noted.
For another assay, the system named is IGROV1 ovarian. Conditions: 10 µM unless noted.
A further assay concerns OVCAR-3 ovarian. Conditions: 10 µM unless noted.
The test system of a further assay is HS 578T breast. As to conditions: 10 µM.
The next assay relates to NCI/ADR-RES ovarian. Conditions: 10 µM unless noted.
A further assay deals with T-47D breast. As to conditions: 10 µM unless noted.
Another assay concerns MDA-MB-435 melanoma. Conditions: 10 µM unless noted.
A further assay has as its system SW-620 colon. As to conditions: 10 µM unless noted.
The next assay relates to MCF7 breast. As to conditions: 10 µM unless noted.
The next assay concerns HCT-116 colon. Conditions: 10 µM unless noted.
The subject of a further assay is HCC-2998 colon. As to conditions: 10 µM.
For the next assay, the system named is KM12 colon. Conditions: 10 µM unless noted.
For a further assay, the system named is BT-549 breast. Conditions: 10 µM unless noted.

Structures are written as SMILES. This is part of a sample that, as a whole, favours compounds with a hit. Of some 83,000 tested, about 20% had one in any assay.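 Percent growth is the endpoint: 0 to 100 indicates growth inhibition (40 means 60% inhibition), 0 means no net growth, and negative values indicate cell death.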 Values without a mark were called inactive. Active and inactive are the calls of the source. How the source made its calls: active means growth percent below 10; inactive means the rest.

As to `CC(=O)C1CC(C)CCC1C(C)C` (configuration not stated), the growth in the assay with SR leukemia is 78.9%; with RPMI-8226 leukemia, 56.3%; in the assay on OVCAR-8 ovarian, 109%; in the assay on OVCAR-5 ovarian it was 105%; in the assay on OVCAR-4 ovarian it was 61.4%; with SK-OV-3 ovarian, 108%. The growth was 99.2% in the assay on IGROV1 ovarian; 94.7% in the assay with OVCAR-3 ovarian; 106% in the assay with HS 578T breast; 86.4% in the assay on NCI/ADR-RES ovarian; 71.9% in the assay on T-47D breast; 121% with MDA-MB-435 melanoma. The growth with SW-620 colon was 106%; with MCF7 breast, 85.3%; with HCT-116 colon, 61.6%; in the assay on HCC-2998 colon, 104%; in the assay on KM12 colon it was 98%.
As for `CCCCN1CCCC[C@@H]1C(=O)N[C@H](C(=O)N(C)[C@H](CCc1nc(C(=O)N[C@@H](Cc2ccccc2)C[C@H](C)C(=O)OC)cs1)C(C)C)C(C)C`, the growth with SR leukemia was 7.34% (active); in the assay on RPMI-8226 leukemia it was 7.01% (active); in the assay on OVCAR-8 ovarian it was 82.6%; in the assay on OVCAR-5 ovarian, 95.1%; in the assay on OVCAR-4 ovarian, 61.3%; in the assay on SK-OV-3 ovarian it was 75.4%. Besides, the growth was 50.3% in the assay on IGROV1 ovarian; 65.2% in the assay on OVCAR-3 ovarian; 90% in the assay with HS 578T breast; 65.4% with NCI/ADR-RES ovarian; 45.3% in the assay on T-47D breast; -6.94% (active) with MDA-MB-435 melanoma. Further, the growth in the assay on SW-620 colon was 85.3%; in the assay with MCF7 breast, 35.6%; in the assay on HCT-116 colon, 41.5%; with HCC-2998 colon, 67.6%; with KM12 colon, 47.7%.
In the case of `Oc1ccc(C(c2ccc(O)cc2)C(Cl)(Cl)Cl)cc1`, the growth with SR leukemia is 87.8%; in the assay on RPMI-8226 leukemia, 83.4%; in the assay on OVCAR-8 ovarian, 103%; with OVCAR-5 ovarian, 88.5%; in the assay on OVCAR-4 ovarian, 94.2%; in the assay with SK-OV-3 ovarian, 118%. Besides, the growth was 93% in the assay on IGROV1 ovarian; 105% in the assay with OVCAR-3 ovarian; 88.3% with HS 578T breast; 94.9% with NCI/ADR-RES ovarian; 94.3% in the assay with T-47D breast; 104% in the assay with MDA-MB-435 melanoma. Further, the growth in the assay with SW-620 colon was 114%; in the assay with MCF7 breast, 111%; in the assay with HCT-116 colon it was 83.8%; with HCC-2998 colon, 122%; with KM12 colon, 104%.
Consider `CCN(CCN(C)C)C(=O)CNCc1cc(C(N)=O)ccn1`, for which the growth in the assay with SR leukemia is 93%; with RPMI-8226 leukemia, 96.1%; in the assay on OVCAR-8 ovarian, 89.9%; in the assay with OVCAR-5 ovarian it was 101%; with OVCAR-4 ovarian, 109%; with SK-OV-3 ovarian it was 96.4%. Also, the growth was 109% in the assay with IGROV1 ovarian; 119% in the assay with OVCAR-3 ovarian; 108% in the assay with HS 578T breast; 104% with NCI/ADR-RES ovarian; 104% with T-47D breast; 110% in the assay on MDA-MB-435 melanoma. In addition, the growth with SW-620 colon was 109%; in the assay on MCF7 breast it was 96.1%; in the assay with HCT-116 colon, 94.4%; in the assay with HCC-2998 colon, 94.2%; with KM12 colon it was 101%.
Consider `N#CC(C#N)=NO`, for which the growth in the assay with SR leukemia was 97.1%; in the assay on RPMI-8226 leukemia, 101%; in the assay on OVCAR-8 ovarian it was 103%; with OVCAR-5 ovarian it was 104%; with OVCAR-4 ovarian, 113%; in the assay with SK-OV-3 ovarian it was 89.1%. In addition, the growth is 101% in the assay on IGROV1 ovarian; 111% in the assay with OVCAR-3 ovarian; 99.6% with HS 578T breast; 100% with NCI/ADR-RES ovarian; 102% with T-47D breast; 103% in the assay with BT-549 breast. The growth was 100% in the assay with SW-620 colon; 96.1% with MCF7 breast; 92.5% in the assay with HCT-116 colon; 96.3% with HCC-2998 colon; 103% in the assay on KM12 colon.
As to `Cc1c(N)ccc(-c2ccc(N)c(C)c2S(=O)(=O)O)c1S(=O)(=O)O`, the growth is 102% in the assay on SR leukemia; 107% with RPMI-8226 leukemia; 107% in the assay with OVCAR-8 ovarian; 101% in the assay with OVCAR-5 ovarian; 112% in the assay on OVCAR-4 ovarian; 111% in the assay on SK-OV-3 ovarian. Besides, the growth in the assay on IGROV1 ovarian was 110%; in the assay on OVCAR-3 ovarian, 124%; in the assay on HS 578T breast it was 106%; with NCI/ADR-RES ovarian, 102%; in the assay on T-47D breast, 106%; in the assay with MDA-MB-435 melanoma, 114%. Also, the growth in the assay on SW-620 colon was 109%; in the assay on MCF7 breast it was 108%; in the assay on HCT-116 colon, 101%; in the assay on HCC-2998 colon it was 102%.
Regarding `Nc1c(C(=O)c2ccccc2)sc2nc(-c3cccs3)cc(-c3cccs3)c12`, the growth in the assay with SR leukemia is 24.4%; in the assay on RPMI-8226 leukemia it was 57.7%; in the assay on OVCAR-8 ovarian, 54.8%; in the assay with OVCAR-5 ovarian, 84.5%; in the assay with OVCAR-4 ovarian, 62.6%; with SK-OV-3 ovarian it was 46%. For the same compound, the growth in the assay with IGROV1 ovarian is 66.3%; in the assay on OVCAR-3 ovarian, 11.9%; in the assay with HS 578T breast it was 53.4%; in the assay with NCI/ADR-RES ovarian it was 24.4%; with T-47D breast, 36%; in the assay on MDA-MB-435 melanoma, -14.4% (active). The growth with SW-620 colon was 28.8%; with MCF7 breast, 45.9%; in the assay with HCT-116 colon, 16.8%; in the assay with HCC-2998 colon, 72.1%; in the assay with KM12 colon it was 29.1%.
On to `Cc1ccc(-c2nc3ccc(Cl)cn3c2NC2CCCCC2)o1`, for which the growth with SR leukemia was 54.3%; in the assay with RPMI-8226 leukemia, 51.1%; in the assay on OVCAR-8 ovarian, 92.7%; in the assay on OVCAR-5 ovarian, 108%; with OVCAR-4 ovarian it was 71%; with SK-OV-3 ovarian, 72.1%. Moreover, the growth in the assay on IGROV1 ovarian is 62.1%; in the assay on OVCAR-3 ovarian it was 89.7%; in the assay with HS 578T breast, 88.2%; in the assay on NCI/ADR-RES ovarian, 86.2%; with T-47D breast, 58.1%; in the assay with BT-549 breast, 105%. In addition, the growth is 97.2% with MDA-MB-435 melanoma; 72.1% in the assay on MCF7 breast; 56.1% in the assay on HCT-116 colon; 102% in the assay with HCC-2998 colon; 89.2% in the assay with KM12 colon.
For `CC/C=C\C[C@H]1C/C=C2/C(=O)C=C[C@@H]2C/C=C\CCCC(=O)O1`, the growth is 0.487% (active) in the assay with SR leukemia; -19.1% (active) in the assay on RPMI-8226 leukemia; 10% (active) in the assay with OVCAR-8 ovarian; 21.7% in the assay on OVCAR-5 ovarian; 10.6% with OVCAR-4 ovarian; 60.2% with SK-OV-3 ovarian. Moreover, the growth with IGROV1 ovarian is -26.7% (active); in the assay with OVCAR-3 ovarian, -47.3% (active); in the assay on HS 578T breast, 36.4%; in the assay on NCI/ADR-RES ovarian, -1.72% (active); with T-47D breast, 39.7%; in the assay with BT-549 breast it was -20.4% (active). Moreover, the growth is -45.5% (active) in the assay with MDA-MB-435 melanoma; -1.97% (active) with MCF7 breast; -67.5% (active) in the assay on HCT-116 colon; -79.4% (active) in the assay with HCC-2998 colon; -68.7% (active) in the assay on KM12 colon.

(Values after PubChem BioAssay (NCI).)
